About 3,800 (1%) of roughly 370,000 compounds were called active. Many of the other results were omitted from the sample, so actives are more common in it than they were. A number with no mark means an inactive call. No stated cut-off is given here; in the data, active means activation above about 7.8%; inactive means the rest.

The assay can be described thus: SMARCA2 (BRM) function activators, primary screen, cell-based, luminescence, high throughput (AID 652017).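 Further: 0% = vehicle wells and 100% = reference activator wells.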 As to conditions: MG213 cells, MMTV-luciferase reporter, dexamethasone, overnight; at 9.1 µM; active compounds read high.
For `CC(C)CSc1nnc(-c2cccnc2)n1Cc1ccccc1`, the activation is -4.95%. To `Cc1ccccc1CN1CCCCC(NC(=O)Nc2ccccc2F)C1=O` (configuration not stated) belongs -2.59%; to `COc1ccc(/C(N)=N/OC(=O)Oc2ccccc2)cc1`, 8.42% (active); to `COc1ccc(-c2cc(C(=O)NC(Cc3c[nH]c4ccccc34)C(=O)O)c(C)o2)cc1OC` (configuration not stated), 3.58%.

Take `CS(=O)(=O)N1CCN(C(=O)CSc2ccccc2)CC1`: the activation is -2.96%.

Turning to `CCCCNC(=O)C[C@H]1C(=O)N(Cc2ccc(OC)cc2)C2=CCCC[C@@]21C(=O)OCC`, the activation was -1.43%. Take `C=CCn1c(=O)c2ccccc2n2c(SCC(=O)N3CCCc4ccccc43)nnc12`: the activation was 1.43%. Take `O=C(Nc1ccc(NC(=O)c2cccs2)cn1)c1ccco1`: the activation was 9.66% (active). To `COc1ccc(S(=O)(=O)N(C)C[C@H]2Oc3c(NC(=O)Nc4ccc5c(c4)OCO5)cccc3C(=O)N([C@H](C)CO)C[C@@H]2C)cc1` belongs -0.71%; to `CCN(CC)C(=O)CSc1nnc(-c2cccc(OC)c2)o1`, 8.29% (active). Consider `COC(=O)c1ccc(/C=C/c2c(-c3ccc(OC)cc3)sc3ccccc23)cc1`, for which the activation was 3.05%.

With `Cc1ccccc1OCCOc1ccc([N+](=O)[O-])cc1/C=N/n1cnnc1`, the activation is -1.85%. On to `COc1ccc(OCc2cc(C(=O)N3CCCC3)no2)c2ccccc12`, for which the activation is 5.22%. `CCOC(=O)CSc1nc(C)cc2c1C(=O)OC2`: the activation is -2.43%. Consider `O=C(NCc1ccccn1)c1cnc2sccn2c1=O`, for which the activation is 8.52% (active). `Cc1ccc(NC(=O)Cc2cccc(F)c2)c(S(=O)(=O)N2CCOCC2)c1`: the activation is -4.77%. Regarding `C=CCN1C(=O)[C@@H](CC(=O)N2CCN(C(=O)c3ccco3)CC2)[C@]2(C(=O)OC)CCCCC=C12`, the activation was -3.14%.

For the compound `COc1cccc(-c2nc3cc(C)ccc3o2)c1`, the activation is 7.97% (active). For the compound `N#Cc1cccc(NC(=O)COC(=O)c2ccccc2C(=O)c2ccc(Cl)c([N+](=O)[O-])c2)c1`, the activation is 6.3%. In the case of `COc1cccc(/C=C2\CC3(OC(C)=O)CCCN2C3)c1` (configuration not stated), the activation was 1.54%. To `O=C(c1ccncc1)N1CC[C@H]2[C@H](CCCN2Cc2ccc(F)cc2)C1` belongs 0.1%; to `Cc1cc(C)c2nc(NC(=O)C3CCCO3)sc2c1` (configuration not stated), 7.96% (active). Take `CC(OC(=O)c1cc2ccccc2o1)C(=O)Nc1ccc(N2CCOCC2)cc1` (configuration not stated): the activation was -1.72%. For the compound `CC1(C)CC(=O)C=C(NCCCN2CCCC2=O)C1`, the activation was 0.48%. As for `COc1ccccc1C1=CC(=O)CCC1`, the activation is 1.01%. Take `O=C(COC(=O)c1cccnc1Cl)NC12CC3CC(CC(C3)C1)C2`: the activation is -0.27%. On to `CCCCOCCCNC(=O)C[C@H]1C[C@@]2(C(=O)OC)C(=C[C@H](C(C)(C)C)O[C@@H]2C)N(CCc2ccc(OC)c(OC)c2)C1=O`, for which the activation is -1.39%. With `C=C(C)C#CC(Cc1ccccc1)NCC1CC1` (configuration not stated), the activation is -5.21%. For the compound `CC(NC(=S)Nc1ccc(OC(F)F)cc1)c1ccc(F)cc1` (configuration not stated), the activation is -2.75%. For `COc1ccccc1OCC(=O)OCc1cc(-c2ccco2)on1`, the activation was 1.73%. For the compound `N/C(=N\OC(=O)CCc1ccccc1)c1ccc(Cl)cc1`, the activation was 5.53%. Consider `N#Cc1ccccc1NC(=O)c1cccc(COc2ccc(Cl)cc2Cl)c1`, for which the activation was 9.56% (active). Consider `COc1ccccc1C(=O)CSc1nnc(-c2ccccn2)n1-c1ccccc1`, for which the activation was 5.55%. Take `COc1ccc(CCNC(=O)CN(c2ccccc2)S(C)(=O)=O)cc1`: the activation is -1.26%. Regarding `CCOC(=O)c1sc(/N=C/Nc2nc(C)c(C(=O)OCC)s2)nc1C`, the activation is -0.22%. For `CCn1c(SCC(C)=O)nc2sc3c(c2c1=O)CCCC3`, the activation is -0.23%. With `COc1ccc(-n2c(SCC(=O)Nc3ccc4c(c3)OCCO4)nnc2-c2ccc(Cl)cc2)cc1`, the activation was -0.28%. To `CCc1c(C)c2ccc(OC3CCCCC3=O)cc2oc1=O` (configuration not stated) belongs 13.8% (active); to `Cc1ccc(C)c(C(C)NC(=O)C2CCCO2)c1` (configuration not stated), -1.74%; to `COC(=O)C1CN(Cc2cn(Cc3ccc(F)cc3)nn2)CCS(=O)(=O)N1Cc1ccc(Cl)cc1` (configuration not stated), -3.03%.

As to `COC(=O)[C@]12CCCCC=C1N(Cc1ccco1)C(=O)[C@H](CC(=O)NCC1CCCCC1)C2`, the activation is -5.18%. As to `CC(C)COc1ccc(C(=O)NNC(=O)CCC(=O)c2cccs2)cc1`, the activation was 0.68%. Take `O=C(CSc1ccc(-c2cccs2)nn1)Nc1ccccc1F`: the activation was -0.22%. As for `Cn1c(=O)n(C)c2cc(S(=O)(=O)Nc3ccc(F)cc3)ccc21`, the activation is -2.88%.

For the compound `Cc1ccnc(-n2sc3ccccc3c2=O)n1`, the activation was 1.96%. `CC(C)Cc1nnc(NC(=O)CCC(=O)Nc2ccc3cn[nH]c3c2)s1`: the activation is -4%. `Cc1ccc(F)c(NC(=O)CCc2ccccc2)c1`: the activation was 11.3% (active).

Turning to `COCCCNC(=O)C[C@H]1C[C@@]2(C(=O)OC)C(=C[C@H](C(C)(C)C)O[C@@H]2C)N(Cc2ccc(Cl)cc2Cl)C1=O`, the activation was -4%. With `CC1=CC(=O)C=CC1(C)C(Cl)(Cl)Cl` (configuration not stated), the activation is -0.07%. For `CC(CCN1CCC(C(O)(c2ccccc2)c2ccccc2)CC1)Oc1ccc(Cl)cc1` (configuration not stated), the activation was -5.29%. `COc1ccc(C(=O)Nc2ccc3c(c2)OCO3)cc1OC`: the activation was 16.7% (active). Consider `O=C(CSc1nc2sc3c(c2c(=O)n1-c1ccccc1)CCCC3)NN=Cc1ccc(OCc2ccccc2)cc1`, for which the activation was -2.96%. With `CC(C)c1ccc(S(=O)(=O)NC2CCCC2)cc1`, the activation is -1.52%. Consider `Cc1cc(NS(=O)(=O)c2ccc(NC(=O)CSc3nnc(SCc4ccc(F)cc4)s3)cc2)nc(C)n1`, for which the activation was -5.48%. To `COCn1c(COc2ccccc2)nc2ccccc21` belongs 9.21% (active). For the compound `Nc1[nH]c(/C=C2/CCCCC2n2[nH]c(=O)n(-c3ccccc3)c2=O)c(Cc2ccccc2)[n+]1Cc1ccccc1` (configuration not stated), the activation is -4.04%. Turning to `O=C1Nc2ccccc2OC1CC(=O)N1CCCCCCC1` (configuration not stated), the activation is 0.95%.
